Active and inactive are the calls of the source. How the source made its calls: active means hit-call score of the fitted dose curve at least 0.9, where 1 is the maximum; inactive means score below 0.9.
What was measured:
Conditions in all cases: mRNA level, 48 h; actives raise or lower the signal
[1] = read-out: MicroRNA 122 (MIR122), gene 406906; experiment: LTEA_HepaRG_MIR122: Life Technologies and Expression Analysis (LTEA) Assay for MicroRNA 122 (MIR122) using HepaRG (AID 2283516); further: the transcript read is the microRNA miR-122
Method in brief: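 HepaRG plated 48 h, switched to serum-free induction medium, then treated in duplicate for 48 h (100 uM top, half-log steps, 0.5% DMSO vehicle). RNA isolated, qRT-PCR performed, concentration-response fitted both directions relative to DMSO.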

[2] = read-out: matrix metalloproteinase-10 (MMP10), MMP10 (gene 4319); experiment: LTEA_HepaRG_MMP10: Life Technologies and Expression Analysis (LTEA) Assay for matrix metalloproteinase-10 (MMP10) using HepaRG (AID 2283517)
Method in brief: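 Gain or loss of MMP10 mRNA is fitted relative to the 0.5% DMSO vehicle. The human hepatic line HepaRG receives a 48-hour serum-free exposure, in duplicate, with a maximum concentration of 100 uM.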

MYC, MYC (gene 4609) = experiment: LTEA_HepaRG_MYC: Life Technologies and Expression Analysis (LTEA) Assay for MYC using HepaRG (AID 2283518)
Method in brief: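 MYC transcript changes, up or down relative to 0.5% DMSO, from TaqMan qRT-PCR normalized to three housekeeping genes. Human HepaRG cultures received chemicals for 48 h at eight half-log concentrations up to 100 uM, in duplicate.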

[3] = read-out: matrix metalloproteinase-3 (MMP3), MMP3 (gene 4314); experiment: LTEA_HepaRG_MMP3: Life Technologies and Expression Analysis (LTEA) Assay for matrix metalloproteinase-3 (MMP3) using HepaRG (AID 2283519)
Method in brief: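 HepaRG, human; 48 h dosing, 8 conc. (max 100 uM, half-log), duplicate, 0.5% DMSO. Readout: MMP3 transcript by Fluidigm TaqMan qRT-PCR, ACTB/GAPDH/POLR2A-normalised. Gain or loss fitted vs DMSO.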

[4] = read-out: Paternally Expressed 10 (PEG10), PEG10 (gene 23089); experiment: LTEA_HepaRG_PEG10: Life Technologies and Expression Analysis (LTEA) Assay for Paternally Expressed 10 (PEG10) using HepaRG (AID 2283520)
Method in brief: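 HepaRG, 48 h post-plating → serum-free induction medium → 48 h chemical exposure (duplicate, 8-pt, max 100 uM, half-log, 0.5% DMSO) → lysis in RLT → TaqMan qRT-PCR for PEG10, ACTB/GAPDH/POLR2A normalisation.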

[5] = read-out: Protein phosphatase 2A (PPP2R4), PTPA (gene 5524); experiment: LTEA_HepaRG_PPP2R4: Life Technologies and Expression Analysis (LTEA) Assay for Protein phosphatase 2A (PPP2R4) using HepaRG (AID 2283522)
Method in brief: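 Readout is PPP2R4 transcript level by microfluidic qRT-PCR after 48 h chemical treatment of human HepaRG liver cells. Concentrations spanned 100 uM downward in half-log steps; gain or loss of signal was fitted relative to DMSO.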

[6] = read-out: Phosphatase and tensin (PTEN), PTEN (gene 5728); experiment: LTEA_HepaRG_PTEN: Life Technologies and Expression Analysis (LTEA) Assay for Phosphatase and tensin (PTEN) using HepaRG (AID 2283523)
Method in brief: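 Read-out is PTEN transcript level by multiplexed TaqMan qRT-PCR after 48 h chemical treatment of human HepaRG cultures in serum-free induction medium. Concentrations spanned 100 uM downward in half-log steps, 0.5% DMSO throughout; activity fitted in both directions against vehicle.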

[7] = read-out: solute carrier (SLC22A1), SLC22A1 (gene 6580); experiment: LTEA_HepaRG_SLC22A1: Life Technologies and Expression Analysis (LTEA) Assay for solute carrier (SLC22A1) using HepaRG (AID 2283524)
Method in brief: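 HepaRG (human liver line), 48 h dosing in serum-free induction medium; 8 conc., half-log down from 100 uM, 0.5% DMSO vehicle, duplicates. Endpoint: SLC22A1 mRNA, qRT-PCR, housekeeping-normalized; gain/loss fit vs DMSO.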

[8] = read-out: Pyruvate Dehydrogenase Kinase 4 (PDK4), PDK4 (gene 5166); experiment: LTEA_HepaRG_PDK4: Life Technologies and Expression Analysis (LTEA) Assay for Pyruvate Dehydrogenase Kinase 4 (PDK4) using HepaRG (AID 2283525)
Method in brief: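 In this multiplexed human HepaRG expression assay, cells are treated 48 h with test chemicals across an eight-point range starting at 100 uM. PDK4 mRNA changes, normalized to ACTB/GAPDH/POLR2A, are fitted in both directions relative to vehicle.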

[9] = read-out: Nuclear factor erythroid 2-related factor 2 (Homo sapiens) (UniProt Q16236); experiment: LTEA_HepaRG_NFE2L2: Life Technologies and Expression Analysis (LTEA) Assay for Nuclear factor erythroid 2-related factor 2 (NFE2L2) Transcription Factor using HepaRG (AID 2283527)
Method in brief: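 Transcript level of NFE2L2 is the read-out, measured by microfluidic TaqMan qRT-PCR and normalized to three housekeeping genes. Human HepaRG cultures received test chemical for 48 h at up to 100 uM in half-log steps. Gain or loss of signal is fitted relative to 0.5% DMSO.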

[10] = read-out: succinate dehydrogenase complex iron sulfur subunit B (SDHB), SDHB (gene 6390); experiment: LTEA_HepaRG_SDHB: Life Technologies and Expression Analysis (LTEA) Assay for succinate dehydrogenase complex iron sulfur subunit B (SDHB) using HepaRG (AID 2283528)
Method in brief: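 HepaRG cells (~100,000/well, plated 48 h) exposed in duplicate for 48 h in serum-free induction medium to 8-point half-log series from 100 uM in 0.5% DMSO; mRNA by qRT-PCR normalised to ACTB, GAPDH, POLR2A; bidirectional fit versus DMSO.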

[11] = read-out: Signal transducer and activator of transcription 3 (Homo sapiens) (UniProt P40763); experiment: LTEA_HepaRG_STAT3: Life Technologies and Expression Analysis (LTEA) Assay for Signal transducer and activator of transcription (STAT3) using HepaRG (AID 2283529)
Method in brief: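 Read-out is STAT3 mRNA level by qRT-PCR, normalized to three housekeeping genes, in human HepaRG liver cells treated for 48 h. Concentrations ran from 100 uM downward in half-log steps; curves were fitted for gain or loss relative to 0.5% DMSO.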

[12] = read-out: solute carrier (SLCO1B1), SLCO1B1 (gene 10599); experiment: LTEA_HepaRG_SLCO1B1: Life Technologies and Expression Analysis (LTEA) Assay for solute carrier (SLCO1B1) using HepaRG (AID 2283530)
Method in brief: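 SLCO1B1 transcript levels were quantified by TaqMan qRT-PCR using three housekeeping genes for normalization. This followed 48 h chemical exposure (100 uM top, half-log, 8 points, 0.5% DMSO) of HepaRG liver cells, with gain or loss fitted relative to DMSO.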

[13] = read-out: sulfotransferase 2A1 (SULT2A1), SULT2A1 (gene 6822); experiment: LTEA_HepaRG_SULT2A1: Life Technologies and Expression Analysis (LTEA) Assay for sulfotransferase 2A1 (SULT2A1) using HepaRG (AID 2283531)
Method in brief: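 Expression change of SULT2A1, by qRT-PCR with three housekeeping-gene normalization, was scored bidirectionally versus DMSO. Cells: differentiated HepaRG, dosed in duplicate for 48 h across 8 points, highest 100 µM, half-log dilution, 0.5% DMSO.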

[14] = read-out: Transforming Growth Factor (TGFA), TGFA (gene 7039); experiment: LTEA_HepaRG_TGFA: Life Technologies and Expression Analysis (LTEA) Assay for Transforming Growth Factor (TGFA) using HepaRG (AID 2283532)
Method in brief: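 HepaRG (human liver line), 48 h exposure, 8 conc. half-log down from 100 uM, 0.5% DMSO vehicle, duplicates; serum-free induction medium. TGFA mRNA by TaqMan qRT-PCR, ACTB/GAPDH/POLR2A normalization; gain/loss fit vs DMSO.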

[15] = read-out: Transforming Growth Factor (TGFB1), TGFB1 (gene 7040); experiment: LTEA_HepaRG_TGFB1: Life Technologies and Expression Analysis (LTEA) Assay for Transforming Growth Factor (TGFB1) Transporter using HepaRG (AID 2283533)
Method in brief: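 TGFB1 transcript measured by qRT-PCR with normalisation to three housekeeping genes (ACTB, GAPDH, POLR2A); human HepaRG line treated in duplicate for 48 hr with an 8-point series topping at 100 uM, 0.5% DMSO vehicle, bidirectionally fitted.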

TIMP1, TIMP1 (gene 7076) = experiment: LTEA_HepaRG_TIMP1: Life Technologies and Expression Analysis (LTEA) Assay for TIMP1 using HepaRG (AID 2283534);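 further: TaqMan qRT-PCR signal normalized to ACTB GAPDH and POLR2A housekeeping genes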
Method in brief: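 Bidirectional change in TIMP1 transcript versus 0.5% DMSO, measured by TaqMan qRT-PCR with three housekeeping genes for normalization. HepaRG human liver cells dosed 48 h in duplicate, top concentration 100 uM with half-log dilutions.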

[16] = read-out: Tumor necrosis factor receptor 1 (TNFRSF1A), TNFRSF1A (gene 7132); experiment: LTEA_HepaRG_TNFRSF1A: Life Technologies and Expression Analysis (LTEA) Assay for Tumor necrosis factor receptor 1 (TNFRSF1A) using HepaRG (AID 2283535)
Method in brief: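 mRNA measured by qRT-PCR (TaqMan, Fluidigm arrays) against ACTB/GAPDH/POLR2A housekeepers after 48 h chemical exposure of HepaRG cells. Top concentration 100 uM, half-log 8-point series, duplicates; vehicle 0.5% DMSO, both fit directions.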

[17] = read-out: NAD(P)H dehydrogenase [quinone] 1 (NQO1), NQO1 (gene 1728); experiment: LTEA_HepaRG_NQO1: Life Technologies and Expression Analysis (LTEA) Assay for NAD(P)H dehydrogenase [quinone] 1 (NQO1) using HepaRG (AID 2283526)
Method in brief: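 HepaRG, 48 h post-plating → serum-free induction medium → test chemical 48 h (duplicate, 100 uM top, half-log x8, 0.5% DMSO) → RNA isolation → qRT-PCR, ACTB/GAPDH/POLR2A normalization; bidirectional curve fit vs DMSO baseline.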

[18] = read-out: Nuclear factor NF-kappa-B p105 subunit (Homo sapiens) (UniProt P19838); experiment: LTEA_HepaRG_NFKB1: Life Technologies and Expression Analysis (LTEA) Assay for Nuclear Factor Kappa B Subunit 1 (NFKB1) using HepaRG (AID 2283521)
Method in brief: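 Differentiated human HepaRG cells in serum-free induction medium with 0.5% DMSO were exposed for 48 h to eight half-log concentrations, top 100 uM, in duplicate. NFKB1 mRNA measured by Fluidigm TaqMan qRT-PCR, normalised to ACTB, GAPDH and POLR2A; bidirectional fit versus DMSO.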

Measured: AC50

Nuclear factor erythroid 2-related factor 2 (Homo sapiens), sequence (Q16236 whole entry, looked up): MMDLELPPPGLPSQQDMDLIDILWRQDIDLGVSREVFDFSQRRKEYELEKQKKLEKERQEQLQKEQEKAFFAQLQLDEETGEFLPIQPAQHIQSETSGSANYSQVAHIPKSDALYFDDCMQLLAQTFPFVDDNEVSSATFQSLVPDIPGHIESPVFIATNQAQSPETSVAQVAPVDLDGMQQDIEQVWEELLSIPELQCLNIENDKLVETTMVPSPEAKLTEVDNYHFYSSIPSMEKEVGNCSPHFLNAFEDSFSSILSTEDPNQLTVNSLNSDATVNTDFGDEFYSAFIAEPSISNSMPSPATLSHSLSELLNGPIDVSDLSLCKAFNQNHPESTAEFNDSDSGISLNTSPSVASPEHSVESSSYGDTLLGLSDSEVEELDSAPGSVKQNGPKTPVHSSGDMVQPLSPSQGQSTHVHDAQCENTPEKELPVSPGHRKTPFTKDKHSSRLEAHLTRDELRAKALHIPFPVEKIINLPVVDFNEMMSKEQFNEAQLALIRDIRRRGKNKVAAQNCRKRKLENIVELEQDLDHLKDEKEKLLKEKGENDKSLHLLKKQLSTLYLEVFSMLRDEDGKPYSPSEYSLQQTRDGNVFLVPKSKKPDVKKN
Signal transducer and activator of transcription 3 (Homo sapiens), sequence (P40763 whole entry, looked up): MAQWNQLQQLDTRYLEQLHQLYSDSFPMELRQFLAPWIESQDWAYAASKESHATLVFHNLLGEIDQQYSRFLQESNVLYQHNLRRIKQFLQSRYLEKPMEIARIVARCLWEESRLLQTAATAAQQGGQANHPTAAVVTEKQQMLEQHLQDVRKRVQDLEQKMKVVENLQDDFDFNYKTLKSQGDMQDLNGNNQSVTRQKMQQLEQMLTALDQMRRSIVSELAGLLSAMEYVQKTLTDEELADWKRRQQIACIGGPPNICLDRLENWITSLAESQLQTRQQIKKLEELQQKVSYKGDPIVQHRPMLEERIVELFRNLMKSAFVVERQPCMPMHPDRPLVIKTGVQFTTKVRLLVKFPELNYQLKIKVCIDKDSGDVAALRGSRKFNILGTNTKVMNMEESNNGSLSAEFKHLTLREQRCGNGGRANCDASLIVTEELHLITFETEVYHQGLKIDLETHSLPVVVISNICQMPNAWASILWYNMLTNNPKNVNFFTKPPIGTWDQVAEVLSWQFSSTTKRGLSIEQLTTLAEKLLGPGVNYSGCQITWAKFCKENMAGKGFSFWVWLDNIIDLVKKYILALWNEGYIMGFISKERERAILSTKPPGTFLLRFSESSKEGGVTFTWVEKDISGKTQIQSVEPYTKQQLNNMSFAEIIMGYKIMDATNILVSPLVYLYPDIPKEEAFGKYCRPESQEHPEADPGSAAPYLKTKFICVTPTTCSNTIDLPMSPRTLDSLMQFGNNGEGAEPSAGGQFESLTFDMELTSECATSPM
Nuclear factor NF-kappa-B p105 subunit (Homo sapiens), sequence (P19838 whole entry, looked up): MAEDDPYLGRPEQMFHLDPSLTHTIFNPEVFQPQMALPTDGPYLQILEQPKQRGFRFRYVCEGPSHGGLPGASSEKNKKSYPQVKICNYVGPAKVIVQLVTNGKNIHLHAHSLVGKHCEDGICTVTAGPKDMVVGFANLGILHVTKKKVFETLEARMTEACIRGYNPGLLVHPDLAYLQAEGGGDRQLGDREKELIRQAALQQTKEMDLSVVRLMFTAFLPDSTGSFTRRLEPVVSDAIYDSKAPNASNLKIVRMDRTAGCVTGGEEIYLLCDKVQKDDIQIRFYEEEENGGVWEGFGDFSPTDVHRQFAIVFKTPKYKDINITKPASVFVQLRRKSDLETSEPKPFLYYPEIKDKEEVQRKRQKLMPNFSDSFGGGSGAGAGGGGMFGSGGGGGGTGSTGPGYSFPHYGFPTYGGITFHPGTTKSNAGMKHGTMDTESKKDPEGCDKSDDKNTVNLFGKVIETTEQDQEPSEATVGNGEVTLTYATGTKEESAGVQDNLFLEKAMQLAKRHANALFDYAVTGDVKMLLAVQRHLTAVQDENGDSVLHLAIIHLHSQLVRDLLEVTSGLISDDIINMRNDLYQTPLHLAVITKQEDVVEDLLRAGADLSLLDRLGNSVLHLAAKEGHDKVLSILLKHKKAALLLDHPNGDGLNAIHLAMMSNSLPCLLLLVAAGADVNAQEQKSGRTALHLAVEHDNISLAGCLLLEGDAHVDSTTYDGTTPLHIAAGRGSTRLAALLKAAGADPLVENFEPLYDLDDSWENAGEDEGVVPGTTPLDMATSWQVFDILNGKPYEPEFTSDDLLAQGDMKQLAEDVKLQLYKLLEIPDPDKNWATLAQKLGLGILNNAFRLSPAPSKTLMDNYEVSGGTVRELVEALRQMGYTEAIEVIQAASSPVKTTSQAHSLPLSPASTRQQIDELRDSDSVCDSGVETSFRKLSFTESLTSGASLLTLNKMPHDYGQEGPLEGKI

CC(C)(C)c1ccccc1
not listed: [17] | [18]
inactive: all other assays above

NC(=Nc1ccccc1)Nc1ccccc1
active: [4] 19.3 µM
not listed: [18]
inactive: all other assays above

CCc1cc(C2=C(C(=O)O)N(c3ccccc3C(F)(F)F)S(=O)(=O)c3ccccc32)cc2c1OCO2
active: MYC, MYC (gene 4609) 56.7 µM | [3] 50 µM | [4] 28.5 µM | [8] 50 µM | [9] 50 µM | [12] 50 µM | [13] 85.5 µM | [14] 79.1 µM
not listed: [7] | [17] | [18]
inactive: all other assays above

COc1ccc(C(=O)Nc2nc3ccccc3c(NCc3ccccc3)c2C#N)cc1
active: [1] 14.7 µM | MYC, MYC (gene 4609) 14.6 µM | [3] 9.92 µM | [4] 16.1 µM | [9] 20.9 µM | [12] 16.3 µM | [13] 21.2 µM | [15] 7.58 µM
not listed: [7] | [17] | [18]
inactive: all other assays above

CC(C)(O)c1ccc(CNC(=O)c2cccnc2Oc2ccc(F)cc2)cc1
active: [3] 73.2 µM
not listed: [18]
inactive: all other assays above

O=C1c2c(O)cccc2Cc2cccc(O)c21
not listed: [7] | [15] | [18]
inactive: all other assays above

O=C1O[C@H]([C@H](O)CO)C(O)=C1O
not listed: [8] | [12] | [18]
inactive: all other assays above

O=Cc1ccccc1C=O
not listed: [17] | [18]
inactive: all other assays above

CN(C)C(=O)NC1(c2ccccc2)CCN(CCC[C@]2(c3ccc(Cl)c(Cl)c3)CCCN(C(=O)c3ccccc3)C2)CC1
inactive: [1] | [6] | [10] | [11] | [14] | TIMP1, TIMP1 (gene 7076) | [16]
active: [2] 19.4 µM | [3] 18.2 µM | [4] 12.5 µM | [18] 21.3 µM | [5] 21.2 µM | [7] 23.8 µM | [8] 19.2 µM | [12] 19.5 µM | [13] 19.4 µM | [15] 9.26 µM

From PubChem BioAssay (EPA / NIEHS)
